# Inconclusive results are not listed. Entries that show only a call come without a potency. Values without a mark were called inactive. Active and inactive are the calls of the source. Calls follow the shape of the full dose curve.
# Assay: qHTS assay for small molecule disruptors of the mitochondrial membrane potential - cell viability (AID 720634); also: nearly all actives have a fitted effect of over 20% in size;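 as to activity change, negative = cytotoxicity: human HepG2 liver cancer cells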
# Details: HepG2 viability, ATP luminescence (CellTiter-Glo), 1 h; series mostly up to 83.2 µM
# Source text: U.S. Tox21 Program National Center for Advancing Translational Sciences [NCATS] NIH Chemical Genomics Center [NCGC] U.S. Environmental Protection Agency [EPA] National Institutes of Environmental Health Sciences [NIEHS] National Toxicology Program [NTP] U.S. Food and Drug Administration [FDA] Tox21 Assay Overview: Mitochondrial membrane potential (MMP), one of the parameters for mitochondrial function, is generated by mitochondrial electron transport chain that creates an electrochemical gradient by a series of redox reactions. This gradient drives the synthesis of ATP, a crucial molecule for various cellular processes. Measuring MMP in living cells is commonly used to assess the effect of chemicals on mitochondrial function; decreases in MMP can be detected using lipophilic cationic fluorescent dyes. […] The dye accumulates in the mitochondria of healthy cells as aggregates, with red fluorescence. The mitochondrial potential decreases and the dye could not accumulate in the mitochondria and remains in the cytoplasm in monomers, with green fluorescence. In addition to the mitochondrial potential assay, these cells were also used to test the cytotoxicity by determining the cell viability in the culture based on the quantitation of ATP present. The cytotoxicity was measured in the same assay well of MMP assay.
# Tox21 Assay Protocol Summary: 2,000 HepG2 cells in 5 uL/well were dispensed into black, clear-bottom 1536-well plates using a Multidrop Combi (Thermo Scientific) dispenser. The assay plates were incubated for an overnight at 37 C to allow cells to attach to the wells, followed by the transfer of 23 nL compound or DMSO vehicle by a pin tool (Kalypsys). The plates were incubated for 1 hr at 37 C and 5% CO2, followed by the addition of 5 uL of 2X m-MPI dye into each well using Flying Reagent Dispenser (Aurora Discovery) and then CellTiter-Glo reagent was added at 4 uL/well and incubated 30 min at room temperature. Then luminescence intensity was quantified on a ViewLux CCD-based plate reader.
# Potency is read from the fitted curve at half-maximal effect.
Structure (SMILES),Potency,"activity change, negative = cytotoxicity"
O=C(CCC1CCN(Cc2ccccc2)CC1)c1ccc2c(c1)NCCCC2,inactive,–
CCOC(=O)[C@@H](C)Oc1ccc(Oc2nc3ccc(Cl)cc3o2)cc1,inactive,–
CC(CCO)CCc1ccccc1 (stereo not given),inactive,–
NC(=O)N(O)[C@@H]1COc2cc(OCc3ccccc3)ccc21,inactive,–
CCOC(=O)CC(=O)C(=O)OCC,inactive,–
Cc1ccccc1N1C(=O)c2cc(S(N)(=O)=O)c(Cl)cc2NC1C (stereo not given),inactive,–
CCCCC(=O)O[C@]1(C(=O)CO)CC[C@H]2[C@@H]3CCC4=CC(=O)CC[C@]4(C)[C@H]3[C@@H](O)C[C@@]21C,inactive,–
O=C(C(=O)c1ccccc1)c1ccccc1,inactive,–
CCCCCCCCCCOS(=O)(=O)O,inactive,–
CNCCCC1c2ccccc2C=Cc2ccccc21,inactive,–
COCC(O)CO (stereo not given),inactive,–
Cc1oc(C)c(C(=O)Nc2ccccc2)c1C,inactive,–
CN(C)C(=O)Nc1ccc(Oc2ccc(Cl)cc2)cc1,inactive,–
CC(C)(O)c1ccccc1CC[C@@H](SCC1(CC(=O)O)CC1)c1cccc(/C=C/c2ccc3ccc(Cl)cc3n2)c1,inactive,–
C[Si](NC1CCCCC1)(NC1CCCCC1)NC1CCCCC1,inactive,–
Nc1ccc(C(=O)OCCCOC(=O)c2ccc(N)cc2)cc1,inactive,–
CCCCCCCCCCCCCCC[C@H](O)[C@@H](N)CO,inactive,–
NC(=O)Nc1ccc(Cl)c(Cl)c1,inactive,–
Cc1cc(O)c(C(C)C)cc1Cl,inactive,–
CC(=N\O)/C(C)=N/O,inactive,–

Structure (SMILES),Potency,"activity change, negative = cytotoxicity"
CCCCC(CC)CNCC(CC)CCCC (stereo not given),inactive,–
CCCC(=O)O[C@]1(C(=O)COC(=O)CC)CC[C@H]2[C@@H]3CCC4=CC(=O)CC[C@]4(C)[C@H]3[C@@H](O)C[C@@]21C,inactive,–
CCCCCCCC/C=C\CCCCCCCC(=O)OC(CO)CO,inactive,–
Cc1cc(OI)c(C(C)C)cc1-c1cc(C(C)C)c(OI)cc1C,inactive,–
C=CC(C)(C)CC(=O)OC,inactive,–
Nc1nccs1,inactive,–
O=C(OCCOCCO)c1ccccc1Nc1cccc(C(F)(F)F)c1,inactive,–
Cc1nccn1-c1ccc(Sc2cccc(C3(C(N)=O)CCOCC3)c2)cc1,inactive,–
O=C(CS)OCCOC(=O)CS,inactive,–
CC(=O)OCC(=O)[C@H]1CC[C@H]2[C@@H]3CCC4=CC(=O)CC[C@]4(C)[C@H]3CC[C@]12C,inactive,–
C=CC(C)(O)CCCC(C)CCCC(C)CCCC(C)C (stereo not given),inactive,–
C=CCCCCCCCCCCCCCCCC,–,11.3% [at 8.08 µM]
CCC1(C)CC(=O)NC1=O (stereo not given),inactive,–
CC1=CC(=O)CC(C)(C)C1(O)/C=C/C(C)=C\C(=O)O (stereo not given),inactive,–
Fc1ccccc1[C@@H](F)COC1CCC(Nc2ncnc3[nH]ncc23)CC1 (stereo not given in full),inactive,–
Cc1ccc(S)cc1,inactive,–
COCCOC(=O)C1=C(C)NC(C)=C(C(=O)OC/C=C/c2ccccc2)C1c1cccc([N+](=O)[O-])c1 (stereo not given),9.44 µM (active),–
CC(=O)Nc1ccccc1C,inactive,–
CC(COc1ccc(C(C)(C)C)cc1)OS(=O)OCCCl (stereo not given),inactive,–
CCn1cc(C(=O)O)c(=O)c2cc(F)c(N3CCNCC3)nc21,inactive,–

# Reference: PubChem BioAssay (Tox21)
